# Bioassay records as filed in PubChem.
# The list is not random: actives were taken first. Their share in the collection is about 12%.
# Sfp PPTase inh = blocks B. subtilis Sfp PPTase activity. Q9F4F7. Biochemical Sfp PPTase activity, qHTS. Potency, µM, for inactives: largest response in the series, negative = inhibition, hits mostly inhibitors. 310,000 compounds, 3.5% hits;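 also: the enzyme is Sfp with the accession as filed and its product quenches rhodamine fluorescence; 0% = enzyme reaction without inhibitor and -100% = no enzyme wells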
#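 With Hepes-Na pH 7.6 buffer containing 10 mM MgCl2, Sfp (15 nM) modified BHQ-2-YbbR (12.5 uM) using rhodamine-CoA (5 uM). Two reads 30 minutes apart at 525/598 nm yielded each well's rate.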
# JMJD2A Tudor = blocks the human JMJD2A Tudor domain; 390,000 compounds, 4.4% hits; O75164; Potency, µM (series often up to 114 µM), without a hit: top-dose activity change, negative = inhibition, usual class: inhibitors; AlphaScreen JMJD2A-Tudor / H3K4me3 peptide binding; also: % is scaled to controls: 0 for no effect and ±100 for the full control effect; nearly all actives have a fitted effect of over 50% in size
# G9a inh = blocks human histone lysine methyltransferase G9a; Potency, µM (highest dose often 102 µM), for inactives: top-dose activity, negative = inhibition, usual class: inhibitors; G9a H3K9 monomethylation, AlphaScreen, 2 h; Q96KQ7; 350,000 compounds, 8.8% hits; also: % is scaled to controls: 0 for no effect and ±100 for the full control effect; nearly all actives have a fitted effect of over 75% in size
# Target sequence (Q96KQ7 913-1193 limits assumed): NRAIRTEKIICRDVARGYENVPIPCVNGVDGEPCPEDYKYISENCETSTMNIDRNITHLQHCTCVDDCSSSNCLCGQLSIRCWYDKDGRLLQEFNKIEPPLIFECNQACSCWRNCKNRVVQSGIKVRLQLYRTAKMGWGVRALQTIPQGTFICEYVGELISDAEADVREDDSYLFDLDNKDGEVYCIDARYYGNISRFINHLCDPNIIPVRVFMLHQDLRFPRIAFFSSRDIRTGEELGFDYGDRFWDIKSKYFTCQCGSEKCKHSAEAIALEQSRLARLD
#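 AlphaScreen read-out: biotin-H3K9 peptide (500 nM) methylation by 20 nM enzyme with 20 uM SAM, 2 h at room temperature after 15 min compound preincubation; anti-monomethyl H3K9 antibody plus donor/acceptor beads, 10 min dark.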
# L3MBTL1 block = blocks human L3MBTL1 | Q9Y468 | AlphaScreen L3MBTL1–H3K9me1 peptide binding | Potency, µM (titrated, usually from 57.1 µM), without a hit: top-dose activity, negative = inhibition, most hits filed as inhibitors | 230,000 compounds, 0.66% hits | AID 485360; also: % is scaled to controls: 0 for no effect and ±100 for the full control effect; nearly all actives have a fitted effect of over 60% in size
#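 AlphaScreen assay: L3MBTL1 (50 nM final) was preincubated 30 min at room temperature with biotinylated H3(1-15)K9me1 peptide (75 nM final), then 30 min with library compounds; streptavidin donor and nickel chelate acceptor beads (10 ug/mL final) added, 30 min dark.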
# BAZ2B block = blocks human BAZ2B | Q9UIF8 | AlphaScreen BAZ2B-H3K14Ac peptide displacement | Potency, µM (doses to about 114 µM), inactives show top-dose activity change, negative = inhibition, actives largely listed as inhibitors | 360,000 compounds, 4.4% hits; also: % is scaled to controls: 0 for no effect and ±100 for the full control effect; nearly all actives have a fitted effect of over 60% in size
#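 Protein-peptide AlphaScreen: BAZ2B 50 nM, b-H3K14Ac 50 nM, 1x PBS pH 7.4 + 0.01% Tween-20. Preincubation 30 min RT; cpd 30 min RT (top 110 uM); beads 20 min RT, light-protected.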
# HP1b binding inh = HP1-beta chromodomain-methylated histone interaction inhibition | P83916 | AlphaScreen HP1-beta / biotin-H3K9me3 peptide binding | Potency, µM (doses to about 114 µM), inactives show top-dose activity change, negative = inhibition, usual class: inhibitors | 390,000 compounds, 0.56% hits | AID 540317; also: nearly all actives have a fitted effect of over 70% in size
# Target sequence (P83916 whole entry, looked up): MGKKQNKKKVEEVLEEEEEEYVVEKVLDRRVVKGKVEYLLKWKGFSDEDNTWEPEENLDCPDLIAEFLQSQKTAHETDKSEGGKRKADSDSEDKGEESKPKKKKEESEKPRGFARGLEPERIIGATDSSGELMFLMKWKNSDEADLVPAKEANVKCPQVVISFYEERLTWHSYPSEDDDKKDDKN
#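 Compound inhibition of the preformed complex between 50 nM HP1-beta and 50 nM biotinylated H3K9me3 peptide was read by AlphaScreen. Buffer was PBS pH 7.4 with 0.01% Tween-20. Incubations ran 30 min at room temperature, with 10 ug/mL donor/acceptor beads.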
# Active calls of the source: *; ? = inconclusive; . = no result given; ! = repeats disagree; [ ] = dose if it differs, or a comment. Calls follow the shape of the dose curve; as a rule, active = well fitted curve in the direction sought with a large enough effect; inconclusive = small, poorly fitted or top-dose-only effect, or another doubt; inactive = no such curve, though single readings can be large; an effect the other way counts as inactive or inconclusive. Potency is read from the fitted curve at half-maximal effect.
SMILES,Sfp PPTase inh,JMJD2A Tudor,G9a inh,L3MBTL1 block,BAZ2B block,HP1b binding inh
O=C(CN1C(=O)NC2(CCCC2)C1=O)NNC(=O)c1ccc(Br)cc1,.,3.2µM*,4%,-1%,9%,35%
CNc1cc(-c2ccccc2C)ncn1,79µM*,.,-3%[0.501 µM],.,.,.
COc1ccc(NC(=O)CSc2nc3ccc(Nc4nc(N5CCOCC5)nc(N5CCOCC5)n4)cc3s2)cc1,-28%,-12%,?,.,-7%,58%
O=C(O)c1ccc(S(=O)(=O)N2CCCc3ccccc32)cc1,6%,0%,-13%,.,-10%,25%
CC1CCCN(C(=O)Cn2nnc(-c3ccc(S(C)(=O)=O)cc3)n2)C1 (stereo unspecified),0%,-2%,.,-5%,-15%,32%
CCOC(=O)c1ccc(S(=O)(=O)NNS(=O)(=O)c2ccc(C)cc2)cc1,0%,-13%,7%[2.33 µM],.,3%,34%
Cc1ccc(S(=O)(=O)N2CCCC2CNC(=O)C(=O)NCCN2CCOCC2)cc1 (stereo unspecified),.,-3%,5%,0%,10%,19%
CN/C=C1\C(=O)C(C)(C)Oc2ccc3ccc(=O)oc3c21,18%,-30%,1%[59 µM],-12%,-10%,0%
Cc1cccnc1NC(=S)Nc1ccc(Br)cc1Cl,20µM*,?,?,-18%,50µM*,?
COc1ccc(N2CCN(C(c3ccccc3)c3nnc(-c4ccccc4Cl)o3)CC2)cc1 (stereo unspecified),.,50µM*,13µM*,.,40µM*,?
CC(C)Oc1ccc(CN2CCc3nc(Nc4ccc5c(c4)OCCO5)ncc3C2)cc1,.,32µM*,-26%[12.7 µM],.,32µM*,-17%
CC(C)CNC(=O)C(=O)NCC1CCCN1S(=O)(=O)c1cccs1 (stereo unspecified),.,-15%,-7%,6%,1%,11%
O=C1CCCN2N=C(SCC(=O)Nc3ccc([N+](=O)[O-])cc3)SC2=N1,0%,56µM*,12%,.,-6%,1%
O=C1CC(N2CCN(c3ccc(O)cc3)CC2)C(=O)N1c1ccc2c(c1)OCO2 (stereo unspecified),40µM*,?,16µM*,-21%,-22%,?
Oc1c(Br)cc(Cl)cc1C=Nc1ccccc1Br,-25%,-21%,4µM*,-2%,-36%,-6%
CCc1c2c(nc3ccc(OC)cc13)-c1nc3ccccc3c(=O)n1C2,6%,-12%,.,.,.,-4%
CCN1CCN(CCOc2cccc(Cl)c2Cl)CC1,50µM*,4µM*,.,45%,18µM*,?
CCOc1ccc(NC(=O)COC(=O)CN2CCCCCC2=O)cc1,.,-5%,.,-6%,.,39%
CCS(=O)(=O)N1CCC(C(=O)N2CCN(Cc3ccccc3)CC2)CC1,22%,-10%[57.1 µM],-7%,-1%[11.4 µM],-18%,13%
Cc1ccc2nc(N(CCN3CCOCC3)C(=O)CCS(=O)(=O)c3ccccc3)sc2c1,.,-29%,9%[0.501 µM],1%,4%,26%
O=C(CCN=C1NS(=O)(=O)c2ccccc21)OCC(=O)c1ccccc1Cl,.,-15%,56µM*,5%,0%,10%
COc1ccc(-c2nn(C)c3sc(C(=O)Nc4cc(OC)c(OC)c(OC)c4)cc23)cc1OC,.,?,?,.,.,-18%
COc1ccc(/C=C/C(=O)NC(=S)NNC(=O)c2ccco2)cc1OC,26%,-12%,35µM*,.,3%,59%
O=C(c1ccco1)c1coc2c1cc(O)c1ccccc12,-8%,?,40µM*,-11%,-21%,-2%
CN(C)S(=O)(=O)c1cccc(NC(=O)Cc2ccc(-c3ccccc3)cc2)c1,5%,-23%,.,.,-12%,5%
SMILES,Sfp PPTase inh,JMJD2A Tudor,G9a inh,L3MBTL1 block,BAZ2B block,HP1b binding inh
CC[C@H](C)[C@H](NC(=O)[C@H](CCCNC(=N)N)NC(=O)[C@@H]1CCCN1C(=O)[C@H](Cc1ccccc1)NC(=O)[C@H](Cc1cnc[nH]1)NC(=O)[C@H](CCCNC(=N)N)NC(=O)[C@@H](NC(=O)[C@H](C)NC(=O)[C@H](CCC(=O)O)NC(=O)[C@H](CC(N)=O)NC(=O)[C@@H](N)CCCCN)C(C)C)C(=O)N[C@@H](Cc1c[nH]c2ccccc12)C(=O)N[C@@H](CC(C)C)C(=O)O,5%,.,.,.,.,.
Cc1cc(-c2ccc(C(C)C)c(S(=O)(=O)N3CCN(c4ccccn4)CC3)c2)on1,13%,-26%,.,.,-22%,-2%[57 µM]
O=C(/C=C/c1ccco1)NCc1ccc(F)cc1,40µM*,-7%[11.4 µM],?,.,?,-17%
Clc1cccc(CN2CCc3c([nH]c4ccccc34)C2)c1,?,20µM*,.,-37%,50µM*,?
c1cncc(-c2nc(NCc3ccc4c(c3)OCO4)c3ccccc3n2)c1,45µM*,-14%,5%[59 µM],-12%,-24%,49%
CC(Oc1cccc(Cl)c1)C(=O)Nc1cc(Cl)ccc1N1CCOCC1 (stereo unspecified),.,35%,1%[0.501 µM],8%,24%,73%
O=C(N/N=C(\Cc1ncc[nH]1)c1ccccc1)c1cccnc1,1%,50µM*,-11%,.,14µM*,24%
CN(C)CCCN1c2ccc3ccccc3c2Sc2cccc(Cl)c21,.,50µM*,.,.,.,?
Cc1ccc(SCCCn2cncn2)cc1,4%,45µM*,-47%[12.7 µM],.,?,-14%
O=C(CNC(=O)c1ccc(F)cc1)NCc1ccc(S(=O)(=O)N2CCOCC2)cc1,.,-7%,-9%,4%,4%,19%
Cc1ccc(C(=O)OCC(=O)c2ccc(S(=O)(=O)N3CCCCC3)cc2)o1,.,?,50µM*,-10%,-18%,-11%
COc1ccc(C2CC(O)(C(C)(C)O)NO2)cc1 (stereo unspecified),2%,-22%,?,6%,17%,27%
O=[N+]([O-])c1cccc(Nc2nc(Cl)nc(Cl)n2)c1,-27%,-29%,?,.,89µM*,10%
